Rows were chosen to be rich in hits. Some 6.2% of all compounds tested hit in one or more screens of this group.
AI-2 QS mod: modulates the Vibrio harveyi AI-2 quorum sensing system | Vibrio harveyi JMH597 AI-2 luminescence/OD600 ratio, 9 h; hits give low values; strain lacks LuxN and CqsS sensors; 0 = neutral-control median | activity change, % at 7.5 µM | 0.4% of 300,000 active; in the data active = activity change below about -75%, passing the limit was not always enough;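 note: luminescence divided by OD600 gain over 9 h not by final OD600 alone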
AHR act: activators of human aryl hydrocarbon receptor; AID 2796; AHR-responsive luciferase reporter cells, luminescence; 2.5% of 320,000 active; activation, % at 5 µM; P35869; in the data active = activation above about 47%;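 note: 0% = vehicle wells and 100% = reference agonist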
GRIN3A LBD mod: NR3A (human) ligand-binding domain modulation; Tm shift relative to glycine control, % at 25 µM; 2.5% of 340,000 active; NR3A LBD differential scanning fluorimetry, Tm shift; 0% = protein alone, 100% = glycine-bound protein;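 active = melting temperature shift of at least 10% of the positive control shift, at one fixed dose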
NTR1 agonist: activates human neurotensin receptor 1 | NTR1-U2OS beta-arrestin-GFP spot imaging, agonist mode | AID 493036 | 0.17% of 330,000 active | activation, % at 20 µM;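 active = activation at or above 40% of the spot to cytoplasm intensity ratio, with at least 20 cells analyzed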;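 note: 0% = DMSO without peptide and 100% = 100 nM NTR1 peptide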
Target sequence (P30989 whole entry, looked up): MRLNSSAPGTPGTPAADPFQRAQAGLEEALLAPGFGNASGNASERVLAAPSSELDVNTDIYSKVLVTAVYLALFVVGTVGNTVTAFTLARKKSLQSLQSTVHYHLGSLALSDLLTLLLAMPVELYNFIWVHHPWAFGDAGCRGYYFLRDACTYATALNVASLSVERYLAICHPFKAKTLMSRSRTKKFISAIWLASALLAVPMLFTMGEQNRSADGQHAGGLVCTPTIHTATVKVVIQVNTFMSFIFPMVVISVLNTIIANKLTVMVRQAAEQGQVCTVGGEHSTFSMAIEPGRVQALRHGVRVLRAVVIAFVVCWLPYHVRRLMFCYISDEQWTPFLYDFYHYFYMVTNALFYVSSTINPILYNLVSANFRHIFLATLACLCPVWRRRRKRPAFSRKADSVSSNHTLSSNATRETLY
Cardio protect: myocardial damage modulation in H9c2 cells. H9c2 cardiomyocytes, H2O2 injury protection, ATPLite, 2 h. protection from H2O2 cell death, % at 20 µM. 0.63% of 360,000 active;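 active = compounds giving at least 50% protection of heart cells from peroxide-induced death in the single-dose screen, raw or plate-pattern-corrected value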;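 note: 0% = DMSO wells with peroxide and 100% = DMSO wells without peroxide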
Mot1-301 SUMO: blocks SUMOylation pathway, rescuing yeast Mot1-301 growth | AID 2716 | growth rescue, % at 18.8 µM | 1% of 320,000 active | S. cerevisiae Mot1-301 growth rescue, ATP luminescence, 38.5C; percent above DMSO median, 100 means doubled;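 active = every valid replicate shows activation above 250% relative to neutral control wells; inactive = the rest, any valid replicate at or below 250%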;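 note: OY570 slx delta 5 strain wells were the positive control but not used for scaling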
Active calls of the source: *; . = no result shown.

SMILES	AI-2 QS mod	AHR act	GRIN3A LBD mod	NTR1 agonist	Cardio protect	Mot1-301 SUMO
CC1(c2ccccc2)NC(=O)N(CC(=O)Nc2cccc(/C=C/c3ccccn3)c2)C1=O (stereo not given)	-47	21	-6	0	68*	200
NC(=O)C[C@H](NC(=O)c1ccc(Cl)cc1)C(=O)OCc1ccccc1	.	0	2	-1	12	2
O=C(COc1ccccc1)Nc1cccc(-c2nc3cc4ccccc4cc3[nH]2)c1	23	6	26*	17	-14	88
Cc1cc(C)n(/N=C/c2c[nH]c3ccccc23)c(=O)c1C#N	17	3	-5	-1	5	296*
COc1ccc(OC)c(C(c2nnnn2C2CCCC2)N2CCN(c3ccccc3)CC2)c1 (stereo not given)	24	9	-1	2	-24	-2
Cc1nn(-c2ccc(Cl)cc2)c(Cl)c1/C=N/NC(=O)c1ccc(NS(=O)(=O)c2cccs2)cc1	25	16	14*	4	4	54
Cc1ccc(NC(=O)c2cc(-c3cc(Cl)ccc3C)n[nH]2)cc1NS(C)(=O)=O	.	.	.	.	-3	.
COc1ccc(/C=C/c2nc(-c3ccccc3O)n[nH]2)cc1OC	-1	29	27*	8	37	9
Cc1cc(C)nc(N2CCCC(C(=O)Nc3ccc4c(c3)OCO4)C2)n1 (stereo not given)	24	49*	-3	-1	2	-9
Cc1c(Br)c([N+](=O)[O-])nn1CC(=O)N1CCN(C23CC4CC(CC(C4)C2)C3)CC1	11	0	-2	-1	2	-3
Cc1nc(NC(=O)/C=C/c2ccccc2)sc1C(=O)N(C)C	3	3	-1	1	-3	20
c1ccc([C@H]2CN3C(=N2)Sc2ccccc23)cc1	.	72*	7	-1	-7	-5
O=C(c1cc(C2CCCCN2C(=O)OCCF)on1)N1CCOCC1 (stereo not given)	.	.	.	.	-2	.
C=CCn1c(N)cc(=O)nc1SC(C)C(=O)Nc1ccc(C(=O)OCC)cc1 (stereo not given)	39	7	15*	2	-2	9
N#C/C(=C/c1ccc(OC(=O)c2ccc(Br)s2)cc1)c1nc2ccccc2[nH]1	.	.	3	.	0	.
COc1cccc(OC)c1-c1nn2c(-c3ccco3)nnc2s1	-1	7	-1	-1	54*	-15
CSc1nc(N(C)NC(=O)c2ccc(Cl)cc2)c2ccccc2n1	11	12	-7	4	-14	334*
COc1nc(-c2ccncc2)nc2ccccc12	21	75*	-1	1	3	18
Cc1ccc(S(=O)(=O)N2CCCCC2)cc1NC(=O)c1ccc(Cl)nc1	.	75*	-2	3	-1	.
Cc1cccc(C2=NN(c3ccc(Br)cc3)[C@@H](C(=O)N3CCOC3=O)[C@@H]2c2ccccc2)c1	.	.	15*	6	5	.
O=C1CN(S(=O)(=O)c2cc(C(F)(F)F)ccc2Cl)CCN1	.	1	2	1	-2	2
COc1ccc(-c2csc(Nc3cccnc3)n2)cc1OC	3	-18	-28	1	11	.
CC(=O)Nc1ccc(-c2csc(NC(=O)CCCc3cccs3)n2)cc1	15	-1	19*	10	3	0
Cc1ccccc1NC(=O)CSc1nc2c(c(=O)n(C)c(=O)n2C)n1C	8	4	1	0	3	-12
Cc1cc2n(n1)C(c1ccsc1)Nc1ccccc1-2 (stereo not given)	3	19	0	4	-6	3
SMILES	AI-2 QS mod	AHR act	GRIN3A LBD mod	NTR1 agonist	Cardio protect	Mot1-301 SUMO
CC(C)(C)OC(=O)NCCCCCNC(=O)c1[nH]cnc1C(=O)Nc1ccccc1	.	3	-19	5	35	18
NS(=O)(=O)c1ccc(N/N=C/c2cn(-c3ccccc3)nc2-c2cccs2)cc1	54	37	34*	3	30	64
CN(Cc1ccco1)C(=O)[C@H](Cc1ccccc1)NC(=O)CC[C@H]1O[C@@H](n2ccc(=O)[nH]c2=O)[C@H](O)[C@@H]1O	.	.	.	.	9	.
Cc1ccc(-c2nc(N/N=C/c3cccnc3)c3ccccc3n2)cc1	51	62*	-7	9	-23	-12
Cc1cc(NC(=O)CN2C(=O)c3ccccc3S2(=O)=O)no1	-3	0	-1	0	0	5
COc1ccc(C2=NOC(Cn3nc(-c4ccccc4)cc3C(=O)NCc3ccccc3OC)C2)cc1 (stereo not given)	.	4	25*	-1	5	16
Cc1ccsc1C(=O)N1CCCC(CO)(Cc2ccccc2F)C1 (stereo not given)	41	2	-2	2	-5	4
CN(C)c1c2ccccc2nc2c(F)c(F)c(F)c(F)c12	19	7	-1	8	-6	-20
O=C1CC(N(Cc2cccs2)C(=O)Nc2ccccc2)C(=O)N1c1ccc(Cl)cc1 (stereo not given)	14	4	14*	2	1	0
O=C(Nc1ccc2c(c1)OCCO2)C(=O)c1c[nH]c2ccccc12	7	3	-24	-1	-16	25
Cc1c(C(=O)N2CCCCC2C)sc2ncnc(N3CCc4ccccc4C3)c12 (stereo not given)	23	5	-2	-4	-13	-6
CC(=O)O[C@H]1[C@H](C)OC=C[C@@H]1OC(C)=O	9	-8	0	-3	3	-10
CCOC(=O)C1=NN(C(C)=O)C2C(=O)N(CC)C(=O)C12 (stereo not given)	19	-1	-1	0	1	9
CC1=C(C(=O)Nc2cccnc2)C(c2cccnc2)n2nc(-c3cccs3)nc2N1 (stereo not given)	1	1	-1	0	1	350*
COc1ccc(NC(=O)c2cccs2)cc1	19	1	-18	1	-12	6
O=C(O)c1cccc(Cn2c(Cl)c(/C=N/Nc3ccccc3)sc2=O)c1	41	2	-5	2	-6	279*
COC(=O)c1ccc(C(=O)Nc2ccc3nc(-c4ccncc4)[nH]c3c2)cc1	7	6	15*	0	23	90
O=[N+]([O-])c1ccc(-c2ccc(/C=N/Nc3nc(NCc4ccccc4)nc(N4CCOCC4)n3)o2)cc1	14	4	11*	-2	-12	-10
CC(=O)c1ccc(NC(=O)CCS(=O)(=O)c2ccc3c(c2)n(C)c(=O)c(=O)n3C)cc1	16	1	2	4	-5	13
CC1Cc2ccccc2N1C(=O)C(C)n1cc(C(F)(F)F)cc(Cl)c1=O (stereo not given)	.	5	0	0	-4	8
CC1CN(S(=O)(=O)c2ccc(C(=O)Nc3nnc(-c4ccccn4)o3)cc2)CC(C)O1 (stereo not given)	19	1	-2	-1	3	-12
